Measured values from PubChem BioAssay AID777 (Sanford-Burnham Center for Chemical Genomics, 2007).
The whole screen tested about 96,000 compounds, of which about 19,000 (20%) were called active. Not all results are given here. Values without a mark were called inactive.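 The calls were made as follows: active = blocking of liver enzyme CYP2C9 beyond about 50% at 5 µM (limit read from the data); inactive = the rest.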

Each compound was assayed against Cytochrome P450 2C9 (Homo sapiens) (UniProt P11712) (assay: blockers of cytochrome P450 2C9 activity – biochemical, luminescence, ADME assay, primary screen (AID 777)). Settings: CYP2C9 Supersomes, luciferin-H conversion, at 5 µM, hits give high values.
Cytochrome P450 2C9 (Homo sapiens), sequence (P11712 whole entry, looked up): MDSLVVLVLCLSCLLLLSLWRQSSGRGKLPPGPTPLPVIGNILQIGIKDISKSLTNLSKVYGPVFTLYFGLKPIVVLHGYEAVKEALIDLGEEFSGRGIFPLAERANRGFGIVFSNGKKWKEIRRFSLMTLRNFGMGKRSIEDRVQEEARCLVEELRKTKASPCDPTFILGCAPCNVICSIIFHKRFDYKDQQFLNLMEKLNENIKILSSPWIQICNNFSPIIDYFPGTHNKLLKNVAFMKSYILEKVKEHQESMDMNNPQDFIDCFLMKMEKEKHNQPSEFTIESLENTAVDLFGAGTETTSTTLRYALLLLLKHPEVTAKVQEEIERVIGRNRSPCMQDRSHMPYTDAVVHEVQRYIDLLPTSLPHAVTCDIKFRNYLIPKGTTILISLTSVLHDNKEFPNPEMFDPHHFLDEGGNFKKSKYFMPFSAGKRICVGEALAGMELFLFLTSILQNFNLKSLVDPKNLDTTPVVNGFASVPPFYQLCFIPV
`O=C(CSc1nc(-c2ccco2)cc(C(F)(F)F)n1)NCc1cccs1` was tested, and the inhibition was 7.6%.
Work on `Clc1ccc(CSc2nnc(/C=C/c3ccccc3)o2)c(Cl)c1` yielded an inhibition of 49.9%.
With `Cc1cc(C)c2c(n1)nn1c(-n3ccnc3)cc(C)nc21` the inhibition was -4.3%.
With `COC(=O)c1cc(NC(=O)CN2CCC(C(N)=O)(N3CCCCC3)CC2)cc(C(=O)OC)c1` the inhibition was 13.2%.
`COc1ccc(N2CCN(Cc3cc(=O)oc4ccc5ccccc5c34)CC2)cc1` gave an inhibition of 22.6%.
Compound `CC(=O)N(CC1CCCO1)C1(C(=O)NC2CCCC2)CCCCC1` (configuration not stated) has an inhibition of -7.3%.
In the case of `N#C/C(=C(/O)COc1cccc2ccccc12)c1nc2ccccc2[nH]1`, the inhibition is reported as -6.1%.
`Cc1ccc(S(=O)(=O)N2CCCC2CO)cc1` (configuration not stated) was tested, and the inhibition was -37%.
For `O=C(NCc1ccco1)c1cnn2c(C(F)(F)F)cc(-c3ccco3)nc12`, the inhibition was 17.5%.
`N#C/C=C1\Sc2ccccc2C(=O)N1CC(=O)N1CCN(S(=O)(=O)c2ccccc2)CC1` was tested, and the inhibition was -15.4%.
With `Cn1cccc1C1(C(F)(F)F)NCCNC1=O` (configuration not stated) the inhibition was 72% (active).
Compound `N#CCCn1cnc2ccccc21` has an inhibition of -0.8%.
`Cc1nc(-c2ccc(NC(=O)c3cccs3)cc2)cs1` was tested, and the inhibition was 20.2%.
For `COC(=O)c1sccc1NC(=O)CSc1ccccc1NS(=O)(=O)c1cc(Cl)ccc1Cl`, the inhibition was 84.2% (active).
For `CCOC(=O)c1sc(NC(=O)CCN2CCOCC2)c(C(=O)OCC)c1C`, the inhibition was 40.4%.
For `Cc1ccc(S(=O)(=O)NCCSC(C)(C)C)cc1`, the inhibition was 23.6%.
`COc1ccc(-n2c(SC)nc(O)cc2=O)cc1` gave an inhibition of -81.1%.
Work on `COc1c(Br)cc2c(C)c(C(=O)N3CCOCC3)oc2c1Br` yielded an inhibition of -33.9%.
`CCOC(=O)c1c(-c2cccc(C)c2)csc1NC(=O)c1c(-c2ccccc2)noc1C` gave an inhibition of 26.8%.
For `N#Cc1cc([N+](=O)[O-])ccc1Oc1cccc(/C=N/NC(=O)c2ccc(Cl)cc2)c1`, the inhibition was 59.3% (active).
In the case of `CC1=CC(C)(C)Nc2ccc(OC(=O)CN3C(=O)C4CCCCC4C3=O)cc21` (configuration not stated), the inhibition is reported as 10.9%.
For `COc1ccc(OC)c(NC(=O)Cn2c(=O)oc3ccccc32)c1`, the inhibition was 26.9%.
`CCCOC(=O)C1=C(C)NC2=C(C(=O)C(C(=O)OC)C(C)C2)C1c1ccc(N(C)C)cc1` (configuration not stated) showed an inhibition of 18.1%.
Compound `O=c1cc(CO)oc(CN2CCC(Cc3ccccc3)CC2)c1O` has an inhibition of 4.2%.
Compound `Cc1nnc(SCC(=O)NC(=O)NC2CCCC2)n1N` has an inhibition of 3.3%.
With `Clc1ccc(CSc2nnc([C@@H]3CCCN3)o2)cc1` the inhibition was 31.8%.
`CC(C)NS(=O)(=O)c1ccc(OCC(=O)Nc2ccc3c(c2)OCCO3)cc1` was tested, and the inhibition was 40.9%.
`CC(C)CC[n+]1ccn(C2=C([O-])c3ccccc3C(=O)/C2=N\S(=O)(=O)c2ccccc2)c1` was tested, and the inhibition was 40.4%.
`O=C1c2ccccc2-c2ncnc3c(N4CCOCC4)cc(N4CCOCC4)c1c23` was tested, and the inhibition was 51.5% (active).
For `Cc1c(C(=O)NCc2ccccc2)cnn1-c1ccccc1`, the inhibition was -4%.
With `N#CC1=C(N)C(C#N)(C#N)[C@H](c2ccsc2)[C@H]2COCC=C12` the inhibition was 61.4% (active).
For `CC1(C)CC(=O)C2=C(C1)N=C1SCCC(=O)N1C2c1ccc(C(F)(F)F)cc1` (configuration not stated), the inhibition was -19.2%.
Compound `CC(C)c1ccc(-c2nn[nH]n2)cc1` has an inhibition of 9.2%.
`O=C(O)c1cccc2c1C(=O)N(C1CCCCC1)C2` gave an inhibition of -13.9%.
`Cc1ccc(N2C(=O)CC(Sc3ncn[nH]3)C2=O)cc1` (configuration not stated) gave an inhibition of -1.5%.
`CCn1c(CSc2ncccn2)nnc1SCC(=O)N1c2ccccc2CC1C` (configuration not stated) gave an inhibition of -1.7%.
Compound `COc1ccc(-c2nnc(SC(C)C#N)o2)cc1` (configuration not stated) has an inhibition of 13.9%.
`COC(=O)c1ccc(NC(=O)CSc2nnc(CNc3ccc(OC)cc3)n2C)cc1` showed an inhibition of 34%.
`COCCCNC(=O)C1CC(=O)N(c2ccc(C)cc2)C1` (configuration not stated) showed an inhibition of -1.7%.
In the case of `CC(C)(C)NC(=O)C(c1ccco1)N(Cc1ccc2c(c1)OCO2)C(=O)Cn1nnc2ccccc21` (configuration not stated), the inhibition is reported as 16.8%.
`COc1ccc(-n2nnc3c(=O)n(CC(=O)N4CCC(Cc5ccccc5)CC4)cnc32)cc1` showed an inhibition of 17.9%.
`COc1ccc(Cc2nnc(SCC(=O)c3cccc([N+](=O)[O-])c3)n2C)cc1` showed an inhibition of 38.7%.
With `COc1ccc(C(=O)c2c(C)oc3cc([N+](=O)[O-])c(O)c([N+](=O)[O-])c23)cc1` the inhibition was 79.8% (active).
`C=CCNc1nnc(C)c2ccccc12` gave an inhibition of -15.2%.
In the case of `Cc1ccc(S(=O)(=O)N2CCC(C(=O)NCC3CCCO3)CC2)cc1` (configuration not stated), the inhibition is reported as -9.7%.
For `O=C(CSC1=NCCS1)Nc1nc(-c2ccccc2)cs1`, the inhibition was 60.8% (active).
For `CCOC(=O)C1CCN(C(=O)Nc2ccc(Cl)cc2)CC1`, the inhibition was 53.3% (active).
For `COc1ccccc1-c1nnc(SCC(=O)Nc2cc(C)on2)o1`, the inhibition was -64.2%.
With `O=C(C1CCCO1)N1CCC(c2nc3ccccc3[nH]2)CC1` (configuration not stated) the inhibition was -3.1%.
`CCC(C)NC(=O)CSC1=Nc2ccccc2C2=NC(CCC(=O)NCc3ccco3)C(=O)N12` (configuration not stated) was tested, and the inhibition was 67.8% (active).
Work on `CCC(=O)Nc1ccc(C(=O)Nc2cccc(OC)c2)cc1` yielded an inhibition of -13.5%.
For `CCc1nc(C)cn1S(=O)(=O)c1cc(OC)c(C)cc1C`, the inhibition was 7.6%.
`COc1ccccc1N(C(=O)Cn1nnc2ccccc21)C(C(=O)NCc1ccco1)c1ccc(C)o1` (configuration not stated) was tested, and the inhibition was 70.3% (active).
Work on `CCCOC(=O)Cc1c(O)c2ccccc2[nH]c1=O` yielded an inhibition of -19.5%.
`CN(CC(=O)NC1CCCCC1)S(=O)(=O)c1ccc(Br)s1` gave an inhibition of -17.7%.
For `O=C(NCCc1ccccn1)c1cc(C(=O)C2CCCCC2)c[nH]1`, the inhibition was 10.3%.
`Cc1cccc2cc(CN(Cc3ccc4c(c3)OCO4)Cc3nnnn3C3CCCC3)c(=O)[nH]c12` gave an inhibition of 38.4%.
With `COc1ccc(C2CC(=O)n3c(nc4ccccc43)S2)cc1OC` (configuration not stated) the inhibition was 14.4%.
Compound `CCCCNC(=O)CSc1nnc(-c2ccco2)n1C` has an inhibition of 44.2%.
For `C=C(Br)Cn1c(CCCC)nc2ccccc21`, the inhibition was 35%.
With `O=C(CC1CCCCC1)Nc1c2c(nn1-c1ccc(F)cc1)CS(=O)(=O)C2` the inhibition was -6.5%.
With `N#Cc1c(N)sc2c1CCN(C(=O)OCc1ccccc1)C2` the inhibition was 97.9% (active).
